Test results as given in PubChem BioAssay (NCI).
This is part of a sample that, as a whole, favours compounds with a hit. Of some 79,000 tested, about 15% had one in any assay. The source made the active and inactive calls. No stated cut-off is given here; in the data, active means growth inhibition above about 70%; inactive means the rest.

Assays:
[1] = NCI Yeast Anticancer Drug Screen. Data for the rad52 strain (AID 147);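 further: 0% = growth of vehicle-treated control cultures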; conditions: S. cerevisiae rad52 mutant growth inhibition, hits give high values
How it was run: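 Genetically altered yeast (DNA damage repair defect) treated with compound; inhibition calculated relative to vehicle.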

[2] = NCI Yeast Anticancer Drug Screen. Data for the wt1 strain (AID 149);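 further: 0% = growth of vehicle-treated wt1 cultures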; conditions: S. cerevisiae wt1 strain (SPY 50644) growth inhibition, hits give high values
How it was run: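 Readout: yeast growth inhibition, normalised to vehicle controls, in the wt1 strain exposed to test compounds.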

[3] = NCI Yeast Anticancer Drug Screen. Data for the rad50EPP+ strain (AID 151);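 further: 0% = growth of vehicle-treated control cultures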; conditions: S. cerevisiae rad50 mutant strain, hits give high values
How it was run: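 Strain rad50EPP+; compound exposure; % growth inhibition vs vehicle.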

[4] = NCI Yeast Anticancer Drug Screen. Data for the mgt1 strain (AID 153); conditions: S. cerevisiae mgt1 mutant growth inhibition, hits give high values
How it was run: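 Read-out: yeast growth inhibition vs vehicle control. Strain mgt1, drawn from a panel altered in DNA damage repair or cell cycle control.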

[5] = NCI Yeast Anticancer Drug Screen. Data for the rad50 strain (AID 155);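 further: 0% = growth of vehicle-only cultures of the same strain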; conditions: S. cerevisiae rad50 strain growth inhibition, hits give high values
How it was run: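 Compounds were tested on a yeast strain with an engineered DNA damage repair alteration; the reported value is growth inhibition normalised to vehicle treatment.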

[6] = NCI Yeast Anticancer Drug Screen. Data for the mec2-1 strain (AID 157); conditions: S. cerevisiae mec2-1 strain, hits give high values
How it was run: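 Cells of the genetically defined mec2-1 yeast strain are incubated with test compound. Inhibition of growth is calculated against vehicle-treated controls.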

[7] = NCI Yeast Anticancer Drug Screen. Data for the rad14 strain (AID 159);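 further: 0% = growth of vehicle-treated control cultures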; conditions: S. cerevisiae rad14 strain growth inhibition, hits give high values
How it was run: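 Compound-treated yeast with a defined DNA-repair lesion; growth inhibition normalised to vehicle-treated cultures.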

[8] = NCI Yeast Anticancer Drug Screen. Data for the sgs1 mgt1 strain (AID 161);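 further: 0% = growth of cultures given vehicle only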; conditions: S. cerevisiae sgs1 mgt1 strain, hits give high values
How it was run: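 Mutant yeast exposed to compound; growth scored against vehicle-only wells.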

[9] = NCI Yeast Anticancer Drug Screen. Data for the CLN2oe strain (AID 163);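 further: 0% = growth of vehicle-only control cultures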; conditions: S. cerevisiae CLN2oe strain, hits give high values
How it was run: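 Strain altered in cell-cycle control, incubated with compound; growth compared to solvent-treated controls.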

[10] = NCI Yeast Anticancer Drug Screen. Data for the cln2 rad14 strain (AID 165);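 further: 0% = growth equal to vehicle treated cultures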; conditions: S. cerevisiae cln2 rad14 strain, hits give high values
How it was run: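 The screen exposed genetically defined yeast (cln2 rad14) to test compounds and scored growth inhibition relative to vehicle-treated controls.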

[11] = NCI Yeast Anticancer Drug Screen. Data for the bub3 strain (AID 167); conditions: S. cerevisiae bub3 mutant strain, hits give high values
How it was run: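 Growth of a checkpoint-deficient yeast mutant is measured after compound exposure. Values represent inhibition relative to vehicle.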

[12] = NCI Yeast Anticancer Drug Screen. Data for the wt2 strain (AID 169);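 further: 0% = growth of vehicle-treated yeast cultures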; conditions: S. cerevisiae wt2 strain growth inhibition, hits give high values
How it was run: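 Steps: yeast strain treated with compound; growth recorded; inhibition calculated relative to cultures given vehicle alone.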

[13] = NCI Yeast Anticancer Drug Screen. Data for the mlh1 strain (AID 171);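 further: 0% = growth of vehicle-treated control cultures of the same strain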; conditions: S. cerevisiae mlh1 strain growth inhibition, hits give high values
How it was run: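 Yeast screen: mutant strain plus compound, growth scored against vehicle control wells.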

[14] = NCI Yeast Anticancer Drug Screen. Data for the sgs1 strain (AID 173);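 further: 0% = growth of vehicle-only control cultures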; conditions: S. cerevisiae sgs1 mutant, hits give high values
How it was run: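 Inhibition of yeast growth served as the measure. The mutant strain was treated with each compound, and growth was normalised to cultures receiving vehicle alone.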

[15] = NCI Yeast Anticancer Drug Screen. Data for the mlh1 rad18 strain (AID 175); conditions: S. cerevisiae mlh1 rad18 strain growth inhibition, hits give high values
How it was run: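 Compound-treated yeast growth, normalised to vehicle controls. Strain bears defined DNA repair mutations.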

[16] = NCI Yeast Anticancer Drug Screen. Data for the rad18 strain (AID 177); conditions: S. cerevisiae rad18 mutant growth inhibition, hits give high values
How it was run: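 Inhibition values reflect reduced yeast growth compared with vehicle-treated controls, using a strain engineered with a DNA damage repair defect.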

[17] = at 5.0 µM (retest, dose inferred, filed as 0.5)
[18] = at 50.0 µM (retest, dose inferred, filed as 5.0)

Measured: growth inhibition

Cn1c(=O)c2ccccc2c2ccccc21
inactive: [1]; at 1.2 µM -2% | [1]; at 3.7 µM 9% | [1]; at 11.0 µM 32% | [2]; at 1.2 µM -5% | [2]; at 3.7 µM -8% | [2]; at 11.0 µM -10% | [2]; at 33.0 µM 11% | [2]; at 100.0 µM 21% | [3]; at 1.2 µM 0% | [3]; at 3.7 µM 19% | [3]; at 11.0 µM 52% | [4]; at 1.2 µM -1% | [4]; at 3.7 µM -3% | [4]; at 11.0 µM -1% | [4]; at 33.0 µM 35% | [4]; at 100.0 µM 51% | [5]; at 1.2 µM -3% | [5]; at 3.7 µM 4% | [5]; [17] -132% | [5]; at 11.0 µM 41% | [6]; at 1.2 µM 0% | [6]; at 3.7 µM 0% | [6]; [17] -45% | [6]; at 11.0 µM 11% | [6]; at 33.0 µM 26% | [6]; [18] 5% | [6]; at 100.0 µM 52% | [7]; at 1.2 µM 0% | [7]; at 3.7 µM 2% | [7]; at 11.0 µM 15% | [7]; at 33.0 µM 39% | [7]; at 100.0 µM 63% | [8]; [17] -64% | [8]; [18] 35% | [9]; at 1.2 µM 1% | [9]; at 3.7 µM 0% | [9]; at 11.0 µM 7% | [9]; at 33.0 µM 22% | [9]; at 100.0 µM 51% | [10]; [17] -54% | [10]; [18] -6% | [11]; at 1.2 µM -5% | [11]; at 3.7 µM -2% | [11]; [17] -69% | [11]; at 11.0 µM 5% | [11]; at 33.0 µM 29% | [11]; [18] 5% | [11]; at 100.0 µM 51% | [12]; at 1.2 µM -1% | [12]; at 3.7 µM -1% | [12]; at 11.0 µM -2% | [12]; at 33.0 µM 21% | [12]; at 100.0 µM 50% | [13]; at 1.2 µM 8% | [13]; at 3.7 µM -5% | [13]; at 11.0 µM 4% | [13]; at 33.0 µM 46% | [13]; at 100.0 µM 59% | [14]; at 1.2 µM -2% | [14]; at 3.7 µM -1% | [14]; at 11.0 µM -2% | [14]; at 33.0 µM 43% | [14]; at 100.0 µM 66% | [15]; [17] -114% | [15]; [18] 36% | [16]; at 1.2 µM 2% | [16]; at 3.7 µM 5% | [16]; at 11.0 µM 31%
active: [1]; at 33.0 µM 88% | [1]; at 100.0 µM 96% | [3]; at 33.0 µM 87% | [3]; at 100.0 µM 91% | [5]; at 33.0 µM 91% | [5]; [18] 84% | [5]; at 50.0 µM 97% | [5]; at 100.0 µM 94% | [6]; at 50.0 µM 75.1% | [8]; at 50.0 µM 84.9% | [10]; at 50.0 µM 70.5% | [11]; at 50.0 µM 85.8% | [15]; at 50.0 µM 96.3% | [16]; at 33.0 µM 83% | [16]; at 100.0 µM 91%
